Shown are actives, neighbours in structure and some others; about 11% of the full set was active somewhere.
HP1b binding inh = HTS for Inhibitors of HP1-beta Chromodomain Interactions with Methylated Histone Tails | Chromobox protein homolog 1 (Homo sapiens), P83916 | AlphaScreen HP1-beta / biotin-H3K9me3 peptide binding | Potency, µM (titrated, usually from 114 µM), inactives show at the highest dose activity change, negative = inhibition, actives largely listed as inhibitors | 390,000 tested, 0.56% active | AID 540317, 2011; further: potency means the concentration at half of the fitted maximal effect; nearly all actives have a fitted effect of over 70% in size
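HP1-beta protein (50 nM final) preincubated 30 min at room temperature with biotinylated H3(1-18)K9me3 peptide (50 nM) in PBS pH 7.4, 0.01% Tween-20, then compound added for 30 min. AlphaScreen streptavidin donor/nickel chelate acceptor beads (10 ug/mL final), 30 min dark, luminescence read.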
BAZ2B inh = qHTS Assay for Inhibitors of BAZ2B; Bromodomain adjacent to zinc finger domain protein 2B (Homo sapiens), Q9UIF8; Potency, µM (series often up to 114 µM), for inactives: top-dose activity change, negative = inhibition, most hits filed as inhibitors; 360,000 tested, 4.4% active; AlphaScreen BAZ2B-H3K14Ac peptide displacement; AID 504333, 2011; further: potency means the concentration at half of the fitted maximal effect; on the % scale 0 is the no-effect control and ±100 the full control effect; nearly all actives have a fitted effect of over 60% in size
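In this displacement format the biotinylated H3(5-23) peptide acetylated at Lys14 serves as ligand at 50 nM, with BAZ2B at 50 nM in PBS pH 7.4 containing 0.01% Tween-20. Donor and acceptor beads are 10 ug/mL final.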
G9a inh = qHTS Assay for Inhibitors of Histone Lysine Methyltransferase G9a. 350,000 tested, 8.8% active. Potency, µM (series often up to 102 µM), for inactives: at the highest dose activity, negative = inhibition, most hits filed as inhibitors. G9a H3K9 monomethylation, AlphaScreen, 2 h. Histone-lysine N-methyltransferase EHMT2 (Homo sapiens), Q96KQ7. AID 504332, 2011; further: potency means the concentration at half of the fitted maximal effect; on the % scale 0 is the no-effect control and ±100 the full control effect; nearly all actives have a fitted effect of over 75% in size
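Methyltransferase reactions run at room temperature for 2 h (20 nM enzyme, 500 nM biotin-H3K9 peptide, 20 uM SAM) after a 15 min compound preincubation; product detected by AlphaScreen beads and anti-H3K9me1 antibody.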
JMJD2A Tudor = qHTS Assay for Inhibitors of JMJD2A-Tudor Domain | Lysine-specific demethylase 4A (Homo sapiens), O75164 | AlphaScreen JMJD2A-Tudor / H3K4me3 peptide binding | Potency, µM (series often up to 114 µM), for inactives: at the top dose activity change, negative = inhibition, hits mostly inhibitors | 390,000 tested, 4.4% active | AID 504339, 2011; further: potency means the concentration at half of the fitted maximal effect; on the % scale 0 is the no-effect control and ±100 the full control effect; nearly all actives have a fitted effect of over 50% in size
L3MBTL1 block = qHTS Assay for the Inhibitors of L3MBTL1; Lethal(3)malignant brain tumor-like protein 1 (Homo sapiens), Q9Y468; AlphaScreen L3MBTL1–H3K9me1 peptide binding; Potency, µM (titrated, usually from 57.1 µM), without a hit: at the highest dose activity, negative = inhibition, hits mostly inhibitors; 230,000 tested, 0.66% active; further: potency means the concentration at half of the fitted maximal effect; on the % scale 0 is the no-effect control and ±100 the full control effect; nearly all actives have a fitted effect of over 60% in size
Target sequence (Q9Y468 whole entry, looked up): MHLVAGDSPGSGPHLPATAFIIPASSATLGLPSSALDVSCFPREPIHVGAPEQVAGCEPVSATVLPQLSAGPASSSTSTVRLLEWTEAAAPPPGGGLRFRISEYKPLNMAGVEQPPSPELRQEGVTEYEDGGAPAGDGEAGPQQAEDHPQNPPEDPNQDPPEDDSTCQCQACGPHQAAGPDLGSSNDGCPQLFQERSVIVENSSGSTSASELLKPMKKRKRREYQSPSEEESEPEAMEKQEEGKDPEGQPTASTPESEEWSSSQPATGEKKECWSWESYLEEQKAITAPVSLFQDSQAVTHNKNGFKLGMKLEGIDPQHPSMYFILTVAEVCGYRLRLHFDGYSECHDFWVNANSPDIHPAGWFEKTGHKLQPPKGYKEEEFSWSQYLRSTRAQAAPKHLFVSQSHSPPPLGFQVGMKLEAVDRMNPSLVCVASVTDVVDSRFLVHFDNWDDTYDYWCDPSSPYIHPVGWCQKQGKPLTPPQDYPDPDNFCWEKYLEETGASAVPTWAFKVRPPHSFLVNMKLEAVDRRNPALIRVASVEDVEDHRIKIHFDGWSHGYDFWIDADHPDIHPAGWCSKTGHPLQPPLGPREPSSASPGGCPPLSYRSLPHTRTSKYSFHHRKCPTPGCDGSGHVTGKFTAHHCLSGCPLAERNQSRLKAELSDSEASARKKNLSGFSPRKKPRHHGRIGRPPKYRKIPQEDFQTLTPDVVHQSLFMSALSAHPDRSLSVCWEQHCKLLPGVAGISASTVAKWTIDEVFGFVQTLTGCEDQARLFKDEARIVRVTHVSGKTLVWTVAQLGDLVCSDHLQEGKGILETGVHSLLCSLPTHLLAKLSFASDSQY
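First, the protein-peptide complex forms for 30 min at room temperature (L3MBTL1 50 nM, biotinylated H3K9me1 peptide 75 nM). Next, compounds are pin-transferred and incubated 30 min. Finally, AlphaScreen beads are added and read after 30 min.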
PI5P4K alpha inh = qHTS for Inhibitors of phosphatidylinositol 5-phosphate 4-kinase (PI5P4K); Phosphatidylinositol 5-phosphate 4-kinase type-2 alpha (Homo sapiens), P48426; 330,000 tested, 1.2% active; max response, %; PI5P4Kalpha enzyme, ADP-Glo luminescence, 60 min; stronger effect = lower value; active means max response of -50% or lower; inconclusive means between -30% and -50%; inactive means -30% or higher; further: value at the top dose of about 77 µM; on the % scale 0 is the no-effect control and ±100 the full control effect
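Human PI5P4Kalpha with substrate in 0.038 M HEPES pH 7.4, 0.28 mM EGTA, 0.1% CHAPS, 5% DMSO; reaction started with 5 microM ATP (final), 60 min at room temperature. ADP formed read by ADP-Glo luminescence.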
* hit, by the source's call; ? = inconclusive; . = no result given; ! = not active in a repeat; [ ] = dose if it differs, or a comment. Unless noted, the call rests on the fitted dose curve; in most records, active means well fitted inhibition curve with a large enough effect; inconclusive means small, poorly fitted or top-dose-only effect; inactive means no such curve, though single readings can be large or run the other way.

SMILES | HP1b binding inh | BAZ2B inh | G9a inh | JMJD2A Tudor | L3MBTL1 block | PI5P4K alpha inh
Cc1[nH]c2ccc(C(=O)OCCN(C)C)cc2c1C | -11% | -11% | ? | ? | -4% | 13
O=C1COc2ccc(N3C(=O)C=CC3=O)cc2N1 | . | 100µM* | 1.4µM* | . | -13% | .
COc1ccc(N2CCN(C(C)C(=O)N(C)Cc3ccccc3)CC2)cc1 (configuration not stated) | -10% | -13% | 50µM* | -21% | . | 10
COc1ccc(C(C(=O)NC2CCCC2)N(CCO)C(=O)Cn2nnc(-c3ccc(C)o3)n2)cc1 (configuration not stated) | 3% | 6% | 24% | -8% | . | 0
COc1ccc2c(c1)c1c(c(=O)n(-c3ccc(F)c(Cl)c3)c(=O)n1CC(N)=O)n2C | 39% | -8% | 0%[59 µM] | 3% | . | .
CCNc1ccc(S(=O)(=O)N(C)C)cc1NCC(=O)Nc1ccc(F)c(Cl)c1 | ? | ? | 50µM* | ? | -3% | 6
CCN(CC(=O)Nc1ccc(S(=O)(=O)N2CCOCC2)cc1)Cc1ccccc1 | 1% | 15% | -34%[12.7 µM] | -10% | 3% | 19
Cc1cc2nnc(SC(C)C#N)n2c2ccccc12 (configuration not stated) | 3% | 6% | 3.2µM* | 10µM* | -12% | -2
COc1ccc(N2CCN(S(=O)(=O)c3ccc(Cl)s3)CC2)cc1 | -5% | -17% | -25% | -10% | -6% | 6
O=C1CN(S(=O)(=O)c2cccc(Cl)c2Cl)c2ccccc2N1 | 14% | 3% | 50µM* | -10% | . | -13
Cc1nc2ccccc2n1CC(=O)N/N=C\c1ccccn1 | 33% | 50µM* | ? | ? | 18% | 6
COc1ccc(/C=C(\CC(=O)O)c2nc3ccccc3o2)cc1 | 24% | -6% | 2% | -6% | 15% | -1
Cc1ccc(CCNC(=O)Cn2ncc3c([nH]c4ccc(C)cc43)c2=O)cc1 | 22% | 14%[57.1 µM] | -17%[59 µM] | -5% | . | .
Cc1ccc(S(=O)(=O)NCc2ccc3[nH]c(C)cc3c2)cc1 | 3% | . | 50µM* | -31% | . | 0
CC(=O)Nc1nc(-c2ccc3c(c2)CC(C)N3C(=O)C2CC2)c(C)s1 (configuration not stated) | ? | ? | 25µM* | -32% | . | -4
O=C(CSc1nc(=O)[nH]c2c1CCCC2)NCc1ccc(F)cc1 | 28% | 0% | 3%[59 µM] | -3% | . | .
OCCNCc1cccc(OCc2ccc(Cl)cc2)c1 | 37% | -13% | -12% | -8% | 5% | 2
CC1=NN(c2ccccc2)C(=O)/C1=C\c1cn(C)c2ccccc12 | 16µM* | 3.5µM* | 11µM* | 8.9µM* | ? | 0
CC(=O)Nc1ccc(NC(=S)Nc2ccccc2)cc1 | 26% | 11% | -29% | -7% | 5% | 0
Cc1ccc(-c2cc(C(=O)N3CCN(c4ccccc4O)CC3)c3ccccc3n2)o1 | -1% | ? | ? | ? | . | -3
COc1ccccc1-c1nccc(NCc2cccs2)n1 | . | . | -1%[0.501 µM] | . | . | .
O=C(Cc1ccccc1)NNC(=S)Nc1ccccc1 | 38% | 0% | ? | -3% | -4% | 4
O=c1c2ccccc2nc2c3ccccc3c(NCc3ccccn3)nn12 | 43% | 50µM* | 32µM* | ? | 3% | 3
Cc1ccc(S(=O)(=O)NNC(=O)CCCCC(=O)NNS(=O)(=O)c2ccc(C)cc2)cc1 | 44% | -12% | 45µM* | -4% | 1% | 5
Cc1ccc(-c2nnn(CC(=O)N(c3cccc(O)c3)C(C(=O)NC(C)(C)C)c3cccs3)n2)o1 (configuration not stated) | 5% | 1% | 45µM* | -20% | -8% | .
SMILES | HP1b binding inh | BAZ2B inh | G9a inh | JMJD2A Tudor | L3MBTL1 block | PI5P4K alpha inh
Cc1ccc(S(=O)(=O)N2CN(CC3CCCO3)c3nc4ccccc4nc32)cc1 (configuration not stated) | 39% | -28% | 28µM* | -25% | . | 3
COc1cccc(CN(C(=O)c2oc3ccc(Br)cc3c2C)C2CCS(=O)(=O)C2)c1 (configuration not stated) | 17% | -11% | -43%[59 µM] | -18% | . | .
Cc1cc2c(SCC(=O)Nc3cccc(O)c3)ncnc2s1 | 5%[57 µM] | . | . | 50µM* | . | -74*
O=C(CN1CCN(c2ccccc2F)CC1)Nc1ccccc1F | 36% | -14% | 50µM* | -14% | 4% | 0
COc1ccc(-c2cccc(NS(=O)(=O)c3cc(C)c(Cl)cc3C)c2)nn1 | 4%[57 µM] | -11% | 7%[59 µM] | -29% | . | .
CCOC(=O)NC(=O)CSc1nnnn1-c1ccccc1 | 32% | 4% | -8%[59 µM] | -3% | -1% | .
COCCNCc1ccccc1 | -9% | -2% | 20%[59 µM] | ? | . | .
S=c1[nH]nc(C23CC4CC(CC(C4)C2)C3)n1Cc1ccco1 | 4% | ? | -9%[0.0925 µM] | 50µM* | -9% | 5
CCOc1ccc(-n2nc3ccc(NC(=O)COc4ccccc4C)cc3n2)cc1 | 14% | 0% | 6%[59 µM] | -10% | . | .
CCN1C(=O)C(=CC=CN(C)c2ccccc2)SC1=S | . | . | . | . | . | 4
O=C(C[n+]1ccccc1)Nc1ccccc1Br | 62% | 25µM* | 0.32µM* | 2% | ? | 1
CCOC(=O)C1CCN(C(c2cccc(F)c2)c2c(O)cc(C)n(Cc3ccco3)c2=O)CC1 (configuration not stated) | 28%[57 µM] | -23% | -37%[59 µM] | -30% | . | .
CCOc1ccc(/C=C2\CCC(C3CCCC3)C2=O)cc1 (configuration not stated) | 24% | 3% | -6% | 5% | . | 8
O=C(c1ccccc1F)N1CCN(Cc2ccc3c(c2)OCO3)CC1 | 40µM* | 45µM* | -5%[0.501 µM] | 0.89µM* | -2%[2.29 µM] | -8
CCOC(=O)c1c(-c2ccccc2)csc1NC(=O)c1cc(-c2ccc(F)cc2)on1 | -15% | -10% | 4µM* | 1% | . | .
COc1ccc(C/C(O)=C(\C#N)c2nc3ccccc3[nH]2)cc1OC | 20% | 1% | 49%[59 µM] | -10% | 1% | -2
CCCC[C@H]1CCCO[C@@](C(=O)NCc2ccccn2)(C(F)(F)F)C1 | 25% | . | . | 1% | . | .
